Results as given in the supplement of paper PMC6555819.

How the values were obtained:
Test in all cases: PBM binding z-score (relative to random genomic background probes); higher = stronger binding; sequences stand for … in GC…GCGATTGACAGCGTAGAATGAAGG
[1] = system: FXR:RXRa (NR concentration 270 nM, RXRa partner concentration 90 nM)
Method in brief: (§1)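 Ligand-free nuclear receptor dimers were applied to custom Agilent 4×180K protein-binding microarrays whose double-stranded probes carried direct-repeat seeds, single-nucleotide variants, half-site ablations and random human genomic background sequences in 34-nt variable regions. Incubation lasted 1 h. Binding z-scores were computed against the random background probes from regression-normalized fluorescence.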

[2] = system: LXRa:RXRa (NR concentration 270 nM, RXRa partner concentration 90 nM)
Method in brief: as §1

[3] = system: LXRa homodimer (NR concentration 270 nM)
Method in brief: as §1

[4] = system: LXRb:RXRa (NR concentration 270 nM, RXRa partner concentration 90 nM)
Method in brief: as §1

[5] = system: LXRb homodimer (NR concentration 270 nM)
Method in brief: as §1

[6] = system: PPARa:RXRa (NR concentration 270 nM, RXRa partner concentration 90 nM)
Method in brief: as §1

[7] = system: PPARg:RXRa (NR concentration 180 nM, RXRa partner concentration 90 nM)
Method in brief: as §1

[8] = system: PPARg:RXRa 270nM:90nM, anti-RXR (NR concentration 270 nM, RXRa partner concentration 90 nM)
Method in brief: as §1

[9] = system: PPARg:RXRa 30nM:10nM, anti-RXR (NR concentration 30 nM, RXRa partner concentration 10 nM)
Method in brief: as §1

[10] = system: PPARg:RXRa 90nM:30nM, anti-RXR (NR concentration 90 nM, RXRa partner concentration 30 nM)
Method in brief: as §1

Row | Sequence | PBM binding z-score [1] | PBM binding z-score [2] | PBM binding z-score [3] | PBM binding z-score [4] | PBM binding z-score [5] | PBM binding z-score [6] | PBM binding z-score [7] | PBM binding z-score [8] | PBM binding z-score [9] | PBM binding z-score [10]
1 | TGTCAAAGTTCAAAGGTAAAGTAAGTATCCACAC | 7.42 | 6.49 | 3.99 | 4.8 | 1.68 | 5.87 | 8.7 | 7.81 | 5.23 | 7.51
2 | ACTATTAGTTGAGACGCGGGCAACCGATAGGTTG | -0.0666 | -0.0998 | -0.325 | -0.488 | 0.193 | -0.624 | 0.371 | -0.414 | -0.25 | -0.167
3 | ATCTCTAGGTAAAATTCAGTGAAAGATCGATAGA | 0.583 | 0.493 | 0.422 | 0.121 | 0.916 | 0.171 | 0.606 | 0.699 | 0.552 | 0.917
4 | CCTACTGGGGCAAGGTTACCATAACGCACAGCCA | 0.343 | 0.654 | -0.167 | 0.621 | -0.484 | 2.59 | 4.74 | 4.44 | 2.15 | 4.29
5 | TCGAGTAGGTTAGGGGCATTCGGAATGGCGTCGA | 0.123 | 0.347 | -0.32 | 0.736 | -0.712 | 1.06 | 0.477 | 2.22 | 1.15 | 1.51
6 | TTACCAATGTGAGCTGAGGTCGTTGATCCAACTC | 0.612 | 0.222 | -0.15 | 0.408 | -0.727 | 0.851 | -0.119 | 0.638 | 0.496 | 0.42
7 | TGTATTAGTTGATTAGGGCAACCGAAACAGCGGA | 0.242 | 0.0777 | 0.397 | 0.234 | 1.3 | 0.484 | 0.304 | 0.782 | 0.748 | 0.794
8 | CATACATGGTCAGCTAGGCCAGAGTAGGGACGGC | -0.504 | -0.26 | -0.736 | -0.962 | -0.25 | -1.12 | 0.342 | -0.789 | -0.741 | -0.753
9 | CGTCCAAGGTCAAAGGAGGTCAGTGAAGACAGAT | 7.79 | 7.44 | 4.18 | 5.88 | 1.51 | 6.08 | 5.84 | 5.46 | 2.75 | 4.81
10 | TAGCCTAGGTCAGATCGGGCCATTATACGCTATA | 2.53 | 1.3 | -0.125 | 1.07 | -0.132 | 1.55 | 0.711 | 0.523 | -0.272 | 0.0184
11 | ATCGAAAGGTCGAGGTTAGTATAGAGAAAGGGAA | 3.77 | 3.57 | 0.422 | 2.93 | 0.526 | 4.48 | 3.03 | 3.6 | 1.65 | 2.68
12 | ATCTGTAGGTAAGACTCAGTTCAGTGAAGAACGC | 0.0473 | 0.226 | 0.296 | 0.0254 | -0.0598 | 0.0967 | 0.00745 | 0.0947 | -0.305 | -0.0173
13 | GATACAGGGTCAGCAAGAGGCCAGAGTATGGAAA | 4.96 | 3.07 | -0.295 | 2.49 | -0.626 | 4.8 | 3.55 | 3.6 | 1.29 | 2.37
14 | CGTCCAAGGTCATAGGAGGGCAGTGAAGACAGAT | 7.39 | 6.11 | 1.55 | 4.12 | 0.284 | 5.68 | 5.29 | 5.19 | 1.85 | 3.99
15 | CGTCCAATGTCAAAGGTCAGTGAAGAGATGACGG | 4.62 | 4.48 | 1.56 | 3.64 | 0.773 | 5.18 | 6.67 | 6.88 | 4.57 | 6.96
16 | ATATGTGGGTTAAGGGTCATTCAGGTTGGTTCGC | 5.26 | 4.74 | 3.07 | 4.91 | 2.59 | 6.53 | 11.6 | 9.82 | 10.4 | 11.3
17 | CTCGAAAGGTCGTGCCCAGGTGAGTATACCAAAC | 5.26 | 3.99 | 0.422 | 3.22 | 0.542 | 4.81 | 2.54 | 3.88 | 1.14 | 2.23
18 | ATCTCTAGGTACAGATAGTTCAGTGAATGCAAAT | 0.079 | 0.141 | 0.396 | 0.242 | 0.548 | 0.12 | 0.349 | 0.108 | 0.29 | 0.33
19 | CCTTACGGGTCAAGTTTATAGCACGGGTGGTACG | 6.15 | 4.11 | 0.444 | 3.48 | 0.604 | 5.14 | 4.2 | 4.22 | 1.91 | 3.06

Row | Sequence | PBM binding z-score [1] | PBM binding z-score [2] | PBM binding z-score [3] | PBM binding z-score [4] | PBM binding z-score [5] | PBM binding z-score [6] | PBM binding z-score [7] | PBM binding z-score [8] | PBM binding z-score [9] | PBM binding z-score [10]
20 | TCTCGGCGGACACGAAGGTCAGAGCTTTCCAGAG | 0.592 | 0.668 | 0.198 | 0.454 | -1.37 | 1.5 | 0.0295 | 1.04 | 1.16 | 1.08
21 | CAAACTGGGTCACGAAAGGTCAAAGTCGAATGAC | 7.32 | 8.03 | 6.63 | 7.01 | 2.08 | 6.6 | 10.5 | 8.52 | 6.44 | 8.43
22 | ATACCTAGGTGATCGTGAGGTCGTTGATACTAAC | 1.53 | 1.12 | 0.563 | 1.35 | 0.0825 | 1.55 | 0.632 | 0.766 | 0.387 | 0.954
23 | TCTGCTAGGTCAACGATGGTTAGCTAATCTGCTA | 3.1 | 2.08 | -0.301 | 1.46 | -0.085 | 3.09 | 2.34 | 3.09 | 1.82 | 2.54
24 | CCTAGCAGGCCAATCTGCGTCACTCAAGGCTTGA | -0.461 | -0.378 | -0.462 | -0.429 | -0.0755 | -0.332 | -0.41 | -1.08 | -1.19 | -1.21
25 | TCAGACAGGTGAAGGTAACCCAGGTACGCAGTCG | 1.04 | 1.3 | 0.143 | 0.546 | -0.122 | 1.45 | 0.909 | 2.04 | 3.53 | 2.77
26 | AGTCAAAGTTCATGTAGGTAACGTAAGATATGCT | 6.48 | 5.94 | 4.83 | 3.65 | 1.37 | 4.9 | 6.75 | 6.37 | 3.09 | 5.61
27 | ATCTCTAGGTAAAGATAGTGCAGTGAATGCAAAT | 0.222 | 1.16 | 0.00124 | 0.147 | 0.236 | 0.141 | 0.354 | 0.233 | 0.0457 | 0.565
28 | ATATGTAGGTTACATCAGGGTCATTCAGGCTATG | 3.26 | 4.84 | 2.29 | 3.97 | 0.66 | 5.17 | 6.84 | 5.54 | 3.17 | 4.87
29 | GGAAGGAGGGCAAGTTGATAGCAGAGTTTGATGG | 1.04 | 0.798 | 0.562 | 1.5 | 1.47 | 1.92 | 1.2 | 1.53 | 0.406 | 0.957
30 | ATCGAAAGGTCGACGAGGTGAGTCTACACCGTTT | 4.73 | 3.39 | -0.244 | 2.47 | 0.381 | 4.55 | 2.93 | 3.2 | 0.846 | 1.9
31 | CCTTACGGGTCACTCCAGGTTATAGAATCGGAGT | 5.18 | 7.67 | 1.89 | 5.43 | 0.287 | 4.4 | 3.31 | 3.8 | 1.18 | 2.56
32 | AATACAGGGTCATCGTTGGCCAGAGTACGCACAG | 7.42 | 6.21 | 2.13 | 4.57 | 1.5 | 5.96 | 6.68 | 5.97 | 2.51 | 4.75
33 | CGTCCAAGGTCAAGGTTAGTGAAAGAGACTCGAA | 6.97 | 5.24 | 0.37 | 3.88 | 0.41 | 5.63 | 5.02 | 5.18 | 2.08 | 4.2
34 | TCTAGCAGTCCAGAGGGTCACTCAAGAGGTACGG | 0.754 | 0.962 | -0.326 | 1.19 | -1.12 | 2.06 | 0.609 | 1.52 | 2.05 | 1.63
35 | TCGAGTAGGTTACGGGCATTCAGAATGGCGTCGA | 0.0323 | 0.894 | -0.574 | -0.0129 | -1.41 | 1.33 | 1.14 | 1.54 | 0.893 | 1.06
36 | AGTCGAAGTTCACTAGGTAACGTAAGATTCAGCT | 1.2 | 1.74 | 0.29 | 1.03 | -0.107 | 2.81 | 3.18 | 3.43 | 0.891 | 2.44
37 | ATACCAAGGTGATCGTGAGGTCATTGATACTAAC | 4.13 | 4.22 | 4.81 | 3.53 | 0.748 | 3.62 | 1.7 | 1.98 | 0.601 | 1.25
38 | CTACCATGGTGAACAAGGTCGTTGATTACTATTC | 0.251 | 0.452 | 0.165 | 1.23 | -0.219 | 1.07 | 0.161 | 0.378 | -0.000193 | 0.175
